# According to PubChem BioAssay AID2451 (National Center for Advancing Translational Sciences (NCATS), 2010):
# In all, about 290,000 compounds went through this assay and about 2,100 (0.72%) were called active. About 4% were inconclusive and are not listed. Calls come from the whole dose curve; as a rule, active = well fitted inhibition curve with a large enough effect; inconclusive = small, poorly fitted or top-dose-only effect, or effect the other way; inactive = flat fitted curve, though single readings scatter. What follows is part of a selection rich in actives, with near analogues and random picks from the rest.
# Biological target: Fructose-bisphosphate aldolase (Giardia intestinalis (strain ATCC 50803 / WB clone C6)) (UniProt A8B2U2)
# Assay: qHTS Assay for Inhibitors of Fructose-1,6-bisphosphate Aldolase from Giardia Lamblia; note: nearly all actives have a fitted effect of over 55% in size
# Settings: purified Giardia FBPA; series mostly up to 59.6 µM; activity, negative = inhibition: at the top concentration
# From the text: Assay Provider: Osnat Herzberg, University of Maryland
# The objective of this project is to obtain compounds that inhibit Giardia lamblia growth. G. lamblia is a human pathogen which afflicts impoverished nations; it is the most common cause of outbreaks of diarrhea in the United States. During the course of our study of potential drug targets in Giardia, we have identified the Class II (Zn2+ functions in electrophilic catalysis) fructose-1,6-bisphosphate aldolase (FBPA) as an excellent candidate for drug targeting. FBPA is a key glycolytic pathway enzyme, essential for G. lamblia survival. The human FBPA belongs to the Class I aldolases, which have a different substrate binding site structure and a radically different catalytic mechanism (employing a lysine-Schiff base intermediate). Therefore, affinity-based or mechanism-based inhibitors of the Giardia FBPA are expected not to interfere with the catalytic function of the human FBPA.
# A glyceraldehyde-3-phosphate dehydrogenase/triose phosphate isomerase/NAD/arsenate coupled assay was adapted to the 1536-well HTP format for use in the primary screen. This was done by coupling it to a diaphorase/resazurin/resorufin reaction that can be monitored by fluorescence (excitation, 544 nm; emission, 590 nm). Compounds identified in this screen will be further evaluated by coupling the glycerol-3-phosphate/triose phosphate isomerase/NADH assay to a phenazine methosulfate/tetranitroblue tetrazolium color reaction. False positives due to the dehydrogenases and diaphorase inhibition will be eliminated, and selectivity assay will triage inhibitors of mammalian triose phosphate isomerase and the Class I FBPA. G. lamblia FBPA inhibitors identified by the in vitro analyses will be examined for growth inhibition of Giardia trophozoites, and for cytotoxicity in human cells.
# Step,Parameter,Value,Description
# 1,Enzyme reagent,2 uL,40 nM FBPA
# 2,Compound,23 nL,3.68 nM-57.5 uM final concentration
# 3,Time,10 min,RT Incubation
# 4,Substrate/detection Reagent,2 uL,Substrate + enzyme coupling system + AmpLite Red kit
# 5,Time,20 min,RT Incubation
# 6,Detector,525 nm/598 nm (Fluorescence),ViewLux Fluorescence Read (Read 1)
# 1,Medium-binding black solid-bottom Kalypsys plates. FRD or Kalypsys dispenser, 2 uL of FBPA enzyme. Bottle kept at 4C.
# 2,Compound Library (10 mM ,1:5 dilution). Pin-transferred for a [final] range of 3.68 nM-57.5 uM.
# 4,FRD or Kalypsys dispenser, 2 uL of reaction mixture. Bottle kept at 4C and covered in foil to protect from light.
# 6,ViewLux Protocol 1194; Excitation filter wheel A (525/20 Pol; BODIPY TMR FP), Emission filter wheel B (598/25 S; BODIPY TMR FP S).
# Keywords: Fructose-bisphosphate aldolase, FBPA , Giardia lamblia , Giardia, HTS, Inhibitors
# % is set by controls: 0 for no effect and ±100 for the full control effect; potency is the fitted concentration of half-maximal effect.
# Fructose-bisphosphate aldolase (Giardia intestinalis (strain ATCC 50803 / WB clone C6)), sequence (A8B2U2 whole entry, looked up): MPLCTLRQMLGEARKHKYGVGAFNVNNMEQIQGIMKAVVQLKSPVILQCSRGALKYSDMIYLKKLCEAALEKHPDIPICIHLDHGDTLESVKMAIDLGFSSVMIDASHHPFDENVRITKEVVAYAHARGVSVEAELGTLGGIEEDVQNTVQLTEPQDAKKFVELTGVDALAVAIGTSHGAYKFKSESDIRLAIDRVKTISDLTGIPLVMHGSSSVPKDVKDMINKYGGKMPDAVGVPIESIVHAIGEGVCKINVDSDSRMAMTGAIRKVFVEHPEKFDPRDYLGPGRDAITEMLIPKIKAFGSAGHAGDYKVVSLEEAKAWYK
SMILES,"activity, negative = inhibition",Potency
O=C(N/C(=C/c1ccc(Cl)cc1)C(=O)N1CCCCC1)c1ccco1,8.42% (inactive),–
COc1ccc(N=Nc2c(-c3ccc(OC)cc3)[nH]oc2=O)cc1,–,12.6 µM (active)
NS(=O)(=O)c1ccc(N=Nc2c(O)[nH]c3ccc(Br)cc23)cc1,22.7% (inactive),–
COc1ccc(C(=O)Nc2ccc(C3(C#N)CCCC3)cc2)cc1OC,-4.77% (inactive),–
COCCN(C(=S)Nc1ccccc1OC)C1CCN(C(C)C)CC1,–,15.8 µM (active)
CC(NC(=S)NNS(=O)(=O)c1ccc(C(C)(C)C)cc1)c1ccccc1 (stereo not drawn),-2.32% (inactive),–
O=C(Nc1ccccc1Cl)O/N=C(/c1ccccc1)c1ccccn1,–,15.8 µM (active)
CCCCC(C(=O)NC(C)(C)C)N(Cc1ccccc1)C(=O)c1snc(C(N)=O)c1N (stereo not drawn),3.79% (inactive),–
O=C(Nc1cccc(Cl)c1)c1cc(S(=O)(=O)N2CCCCC2)c[nH]1,7.52% (inactive),–
CC(C)Nc1ccc(-n2nc3ccccc3[n+]2[O-])cc1,-3.63% (inactive),–
Cc1cc(Cl)ccc1NC(=S)NCCCN1CCCC1=O,3.39% (inactive),–
COc1ccccc1N1CCN(Cc2ccc(OC)c3ccccc23)CC1,-12.6% (inactive),–
C=CCn1c(SCc2ccccc2)nc2c1c(=O)[nH]c(=O)n2C,6.61% (inactive),–
COc1ccc(-c2csc(Nc3ccc(O)cc3)n2)cc1,-23% (inactive),–
CCOc1ccccc1/C=N/NC(=O)CNC(=O)COc1ccccc1,–,17.7 µM (active)
Cc1ccc(C(=O)N2CC(=O)Nc3ccc(F)cc3C2c2ccc(F)cc2)cc1 (stereo not drawn),3.84% (inactive),–
CCCN1CCN(CCCNC(=O)CN2C(=O)COc3ccccc32)CC1,-3.07% (inactive),–
O=C1CSC(=S)N1c1ccc(O)cc1,-21.6% (inactive),–
O=C(CN1C(=O)COc2ccccc21)Nc1ccc(F)cc1,–,5.61 µM (active)
CCCCN1C(=O)C(C)=C(C)C1OCCc1ccc(OC)c(OC)c1 (stereo not drawn),4.28% (inactive),–
NS(=O)(=O)c1ccccc1NC(=O)c1c(O)c2ccccc2[nH]c1=O,-2.83% (inactive),–
CS(=O)(=O)N1CCc2cc(C(=O)Nc3ccccc3Br)ccc21,10.4% (inactive),–
COc1ccc(C)cc1N(CC(=O)N1CCCC1)S(=O)(=O)c1ccccc1,8.2% (inactive),–
COc1ccc(C(=O)NCCSc2ccccc2C)cc1,9.8% (inactive),–
COc1cccc(OC)c1C(=O)Nc1ccc2c(c1)n(C)c(=O)n2C,6.4% (inactive),–

SMILES,"activity, negative = inhibition",Potency
CC1CCCN(S(=O)(=O)c2ccc(C(=O)Nc3nnc(-c4ccncc4)o3)cc2)C1 (stereo not drawn),–,7.06 µM (active)
CC(C)c1ccc(S(=O)(=O)N2CCC3(CC2)OCCO3)cc1,7.89% (inactive),–
Cn1nccc1/C=N\NC(=O)c1ccc(Cl)cc1,-7.24% (inactive),–
CN1C2C=C(N(C(=O)c3ccc(Cl)cc3)c3ccccc3)CC1CC2 (stereo not drawn),-4.66% (inactive),–
O=C(O)CCCn1cc(NC(=O)COc2cccc(Cl)c2)cn1,-8.97% (inactive),–
CN1CCN(CCCCOc2cccc3ccccc23)CC1,-18.8% (inactive),–
C=CCSc1nc2c(c(=O)[nH]c(=O)n2C)n1Cc1ccccc1,18.8% (inactive),–
Cc1nc2cc(C(F)(F)F)ccc2n1CCNc1nc(-c2cc(Cl)c(N)c(Cl)c2)cs1,-7.4% (inactive),–
O=C(Nc1ccccc1Cl)Nc1cccc2cccnc12,-7.02% (inactive),–
CCOc1ccc(N(C)Cc2cc(=O)oc3ccc(OC)cc23)cc1,6.29% (inactive),–
Cc1ccc(C(=O)NCC(=O)OCc2nnc(-c3ccccc3)o2)cc1,5.28% (inactive),–
Cc1cccc2c(CCN)c[nH]c12,-6.67% (inactive),–
COC(=O)c1cccc(N2C(=O)C3C4C=CC(CC4)C3C2=O)c1 (stereo not drawn),5.94% (inactive),–
Cc1ccccc1-n1nc(C)c2cc(C(=O)NC3CC3)sc21,0.949% (inactive),–
Cc1cccc(C(=O)NCCCN2CCCC2=O)c1,0.332% (inactive),–
COc1ccc2c(c1)C(=C(C#N)C#N)C(=O)N2CCc1ccccc1,–,2.51 µM (active)
CCN(CC)S(=O)(=O)c1ccc(-c2cn3ccc(C)cc3n2)cc1,4.66% (inactive),–
Cc1nc2ccc(NC(=S)N3CCC(C)CC3)cc2nc1C,–,15.8 µM (active)
Cc1ccc(Cl)c(OCC(=O)N2CCc3ccccc3C2)c1,5.62% (inactive),–
CC(C)(C)c1ccc(CN2C(=O)c3ccccc3S2(=O)=O)cc1,-19.5% (inactive),–
C=CCOc1ccccc1/C=N/NC(=O)Cc1ccccc1,9.96% (inactive),–
CCCCC(CC)CNCc1cccn1CCN1CCOCC1 (stereo not drawn),-22.5% (inactive),–
CCN(CC)c1ccc2oc(=O)c(C)nc2c1,–,2.51 µM (active)
O=c1c(O)c(Br)ccc2c(Br)c(O)c(O)c(O)c12,–,11.2 µM (active)
O=C(CCC(=O)n1ncc2ccccc21)NCc1ccccc1Cl,8.97% (inactive),–

SMILES,"activity, negative = inhibition",Potency
C=CCc1cc(C)ccc1OCCCn1ccnc1,–,25.1 µM (active)
CCOC(=O)CSc1nnc(NC(=O)c2cccc(S(=O)(=O)N3CCCCC3)c2)s1,8.02% (inactive),–
Cc1ccccc1OCC(=O)Nc1nnc(S(=O)(=O)N2CCCC2)s1,0.701% (inactive),–
COc1ccc(C(=O)NNS(=O)(=O)c2ccc(C)cc2)cc1,-0.057% (inactive),–
CN(C)c1ccc(NC(=O)CSc2n[nH]c(-c3ccco3)n2)cc1,-5.76% (inactive),–
O=C(CSc1cccc[n+]1[O-])c1ccc(Cl)cc1,-5.54% (inactive),–
Cc1ccccc1Nc1nnc(C)c(=O)[nH]1,-0.51% (inactive),–
Cc1cc(OCCN2CCCC2)ccc1C(C)C,-14.5% (inactive),–
Cc1ccc(C(=O)O/N=C(\N)c2ccccn2)cc1Cl,16.7% (inactive),–
Cc1c(C)c(C)c2[nH]c(=S)[nH]c2c1C,-0.981% (inactive),–
CCN(CC)Cc1c(C(=O)N/N=C/c2cccc(OCc3ccc(F)cc3)c2)nnn1-c1nonc1N,-21.4% (inactive),–
Cc1cc2[nH]ncc2cc1NC(=S)NC(=O)c1ccccc1,-10.8% (inactive),–
Brc1ccccc1C1N=C(c2ccccc2)NO1 (stereo not drawn),6.11% (inactive),–
Cc1cccc([C@@H]2[C@@H]3C(=O)N(C)C(=O)[C@@H]3[C@@H]3C(=O)Nc4ccccc4C(=O)N23)c1,-14.7% (inactive),–
Cc1ccc(O)c(/C=N/NC(=O)COc2ccc3c(C)cc(=O)oc3c2)c1,9.07% (inactive),–
O=C(CN1CCCCCC1)Nc1c(Cl)cc(Cl)cc1Cl,5.6% (inactive),–
COc1ccc(-n2ncc3c(SCC(=O)NNC(C)=O)ncnc32)cc1,13.2% (inactive),–
COc1ccc(C2c3[nH]c4ccccc4c3C[C@H]3C(=O)N(CC(C)C)CC(=O)N23)c(OC)c1 (stereo partly drawn),8.11% (inactive),–
Cc1cnc(NC(=O)CSc2c(Cl)cccc2Cl)s1,0.395% (inactive),–
CC(C)CC(=O)N1CCN(Cc2cccc(Cl)c2)CC1,-21.7% (inactive),–
Cc1cc(C)nc(N/N=C/c2ccc([N+](=O)[O-])o2)n1,–,28.2 µM (active)
C=CCc1c(C)nc2cc(-c3ccccc3)[nH]n2c1=O,-20.9% (inactive),–
O=C(CCN1C(=O)COc2ccccc21)NCCCN1CCN(c2ccc(F)cc2)CC1,-0.235% (inactive),–
